GLS inh: qHTS for Inhibitors of Glutaminase (GLS); Glutaminase kidney isoform, mitochondrial (Homo sapiens), O94925; GLS enzymatic activity, qHTS titration; Potency, µM (highest dose often 45.5 µM), for inactives: at the highest dose activity change, negative = inhibition, hits mostly inhibitors; 0.21% of 410,000 active; AID 624170, 2012
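hKGA in 45 mM KH2PO4 pH 8.2, 0.02% Tween-20 with pin-transferred compounds; 1 mM L-glutamine (stock) plus glutamate oxidase/HRP/Amplex Red coupling added. Fluorescence read initially and after 30 min at RT.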
Pin1 inhibitor: qHTS Assay to Find Inhibitors of Pin1; Peptidyl-prolyl cis-trans isomerase NIMA-interacting 1 (Homo sapiens), Q13526; Pin1 FP peptide displacement, HiFluor488, 10 min; Potency, µM (titrated, usually from 115 µM), without a hit: top-dose activity, negative = inhibition, most hits filed as inhibitors; 0.009% of 390,000 active; AID 504891, 2011; active means well fitted inhibition curve with a large enough effect in the polarisation, with a control signal flat, not every such curve was filed as active; inconclusive means small, poorly fitted or top-dose-only effect, or effect the other way, or a change in a side signal; inactive means no such curve, though single readings can be large or run the other way; the % refers to the polarisation
Tb PGK inh: qHTS Assay to Find Inhibitors of Phosphoglycerate Kinase; PGK/GAPDH coupled, Kinase-Glo luminescence, 60 min; Potency, µM (highest dose often 57.5 µM), for the others: top-dose activity change, negative = inhibition, hits mostly inhibitors; 0.043% of 380,000 active; AID 602233, 2012; further: nearly all actives have a fitted effect of over 60% in size
Target sequence (P07378 whole entry, looked up): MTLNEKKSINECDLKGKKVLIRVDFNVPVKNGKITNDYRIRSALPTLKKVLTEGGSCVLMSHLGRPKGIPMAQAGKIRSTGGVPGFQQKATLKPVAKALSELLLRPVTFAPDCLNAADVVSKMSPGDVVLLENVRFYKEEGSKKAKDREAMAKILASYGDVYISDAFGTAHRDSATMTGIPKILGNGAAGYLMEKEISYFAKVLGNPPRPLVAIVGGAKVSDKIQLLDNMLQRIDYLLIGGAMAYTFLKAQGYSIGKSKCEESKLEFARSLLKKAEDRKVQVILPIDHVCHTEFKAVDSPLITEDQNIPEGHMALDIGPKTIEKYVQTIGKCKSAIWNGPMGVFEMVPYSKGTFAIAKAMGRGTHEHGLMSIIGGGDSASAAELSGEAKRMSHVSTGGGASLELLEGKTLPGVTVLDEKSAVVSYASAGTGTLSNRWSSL
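Recombinant glycosomal PGK reaction used 1,3-bisphosphoglycerate generated in-well by GAPDH (100nM final) in 100mM TEA pH 7.6, 5mM MgCl2, 0.01% Tween-20. After 60 minutes at room temperature, ATP was read by Kinase-Glo Plus luminescence end-point.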
IDH1 R132H inh: qHTS for Inhibitors of mutant isocitrate dehydrogenase 1 (IDH1): qHTS; Isocitrate dehydrogenase [NADP] cytoplasmic (Homo sapiens), O75874; IDH1-R132H enzyme, NADPH consumption, diaphorase/resazurin fluorescence; Potency, µM (titrated, usually from 76.6 µM), inactives show at the top dose activity change, negative = inhibition, most hits filed as inhibitors; 0.093% of 390,000 active; AID 602179, 2012; further: nearly all actives have a fitted effect of over 65% in size
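IDH1-R132H (0.5 ug/mL) preincubated 30 min with compound, then NADPH (0.016 mM) and alpha-KG (2 mM) added; 80 min at RT, pH 7.5. Remaining NADPH coupled via diaphorase/resazurin to fluorescence (540/590 nm); concentration-response curves normalized to no-enzyme control.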
* = called active by the depositor; ! = not active in a repeat. Only some compounds are listed: those with a hit (about 0.33% of all), similar ones and a draw of the others. Unless noted, the call rests on the fitted dose curve; in most records, active means well fitted curve in the direction sought with a large enough effect; inconclusive means small, poorly fitted or top-dose-only effect, or another doubt; inactive means no such curve, though single readings can be large; an effect the other way counts as inactive or inconclusive. On the % scale 0 is the no-effect control and ±100 the full control effect; potency means the concentration at half of the fitted maximal effect.

For CCc1ccc(NC(=O)Cn2c(=O)c(CNc3ccccc3)cc3cc(OC)c(OC)cc32)cc1 the results were GLS inh 16µM*, Pin1 inhibitor -15%, Tb PGK inh -7% and IDH1 R132H inh -2%.
c1coc(-c2nnc(-c3ccco3)nn2)c1 was read as GLS inh 7.9µM*, Pin1 inhibitor inconclusive, Tb PGK inh inconclusive and IDH1 R132H inh 26%.
COc1cc2cc(Oc3ccc4ccc(=O)oc4c3)c(=O)oc2cc1O[C@@H]1O[C@H](CO)[C@@H](O)[C@H](O)[C@H]1O was read as GLS inh 18µM*, Pin1 inhibitor inconclusive, Tb PGK inh -24% and IDH1 R132H inh 0%.
Screening CCC(=O)C1=C(c2ccc(C)cc2)N(C(=O)CC)n2c(nnc2C2CCCCC2)S1 returned GLS inh 1%, Pin1 inhibitor -5%, Tb PGK inh -7% and IDH1 R132H inh 1%.
c1ccc(-c2nnc(-c3ccco3)o2)cc1 was read as GLS inh -13%, Pin1 inhibitor 0%, Tb PGK inh -8% and IDH1 R132H inh 2%.
Oc1c(C(Nc2ccccn2)c2ccccn2)ccc2cccnc12 (stereo not given) was read as GLS inh 43%, Pin1 inhibitor 1%, Tb PGK inh 1% and IDH1 R132H inh 4%.
Screening O=C(O)c1cc(-c2ccco2)nc2ccc(Br)cc12 returned GLS inh 7.9µM*!, Pin1 inhibitor -4%, Tb PGK inh 28µM*! and IDH1 R132H inh 14%.
`COc1ccc(-n2sc3ccc(F)cc3c2=O)cc1` gave GLS inh inconclusive, Pin1 inhibitor -21%, Tb PGK inh -6% and IDH1 R132H inh -9%.
Screening Cc1c(C)c2ccc(OCC(=O)NC(Cc3c[nH]c4ccc(O)cc34)C(=O)O)c(C)c2oc1=O (stereo not given) returned GLS inh 11µM*, Pin1 inhibitor 3%, Tb PGK inh -3% and IDH1 R132H inh -9%.
CO[C@]1(NC(=O)Cc2cccs2)C(=O)N2C(C(=O)O)=CC(COC(N)=O)S[C@H]21 (stereo not given in full) was read as GLS inh -25%.
CCC(C)C(N)C1=NC(C(=O)N[C@@H](CC(C)C)C(=O)N[C@H](CCC(=O)[O-])C(=O)N[C@H](C(=O)N[C@H]2CCCCNC(=O)[C@H](CC(N)=O)NC(=O)[C@@H](CC(=O)[O-])NC(=O)[C@H](Cc3cnc[nH]3)NC(=O)[C@@H](Cc3ccccc3)NC(=O)[C@H]([C@@H](C)CC)NC(=O)[C@@H](CCCN)NC2=O)[C@@H](C)CC)CS1.[Zn+2] (stereo not given in full) was read as GLS inh inconclusive, Pin1 inhibitor 20µM*, Tb PGK inh 28µM* and IDH1 R132H inh 32µM*.
For COC1=C(OC)C(=O)C(Sc2ccc3ccccc3c2)=CC1=O the results were GLS inh 10µM*, Pin1 inhibitor -8%, Tb PGK inh -9% and IDH1 R132H inh 14%.
`COc1cccc(C2c3c(ncn(-c4ccc(C#N)cc4)c3=N)Oc3ccc4ccccc4c32)c1` (stereo not given) gave Pin1 inhibitor 38%.
For O=C(O)c1ccc(NS(=O)(=O)c2cc(Cl)ccc2Cl)cc1 the results were GLS inh 6%, Pin1 inhibitor -7%, Tb PGK inh -2% and IDH1 R132H inh 2%.
Screening CN(C)c1ccc(NC(N)=S)cc1 returned GLS inh 14µM*, Pin1 inhibitor -1%, Tb PGK inh 8% and IDH1 R132H inh 13%.
`CCOc1ccc(-n2cc(-c3ccccc3)c3c(NC4CCCCC4)ncnc32)cc1` gave GLS inh 5%, Pin1 inhibitor 1%, Tb PGK inh 9% and IDH1 R132H inh 4%.
Screening Cc1ccc(-c2nnn(CC(=O)N(c3ccccc3F)C(C(=O)NC3CCCC3)c3ccco3)n2)o1 (stereo not given) returned GLS inh -1%, Pin1 inhibitor 20%, Tb PGK inh 0% and IDH1 R132H inh -2%.
Screening Cc1ccc(NS(=O)(=O)c2cc3c(cc2N(C)C)CCC(=O)N3)cc1C returned Pin1 inhibitor 6%.
C=C(C)C(=O)Nc1cccc(C2=NOC3(C2)C[C@@H](C(N)=O)N(C(=O)c2ccc(OC)cc2)C3)c1 (stereo not given in full) was read as GLS inh inconclusive, Pin1 inhibitor 32µM*, Tb PGK inh 2µM* and IDH1 R132H inh -6%.
For Cc1ccc(-c2nnc(N3CCC(C(N)=O)CC3)s2)cc1 the results were Pin1 inhibitor -8%.
O=C1c2ccccc2C(=O)N1c1cnc2ccccc2c1 was read as Pin1 inhibitor -2%.
Cc1nc(-c2ccc(O)c(O)c2)cs1 was read as GLS inh 11µM*, Pin1 inhibitor -2%, Tb PGK inh 1% and IDH1 R132H inh 4%.

Screens from PubChem BioAssay.
